In PubChem BioAssay (NCATS):
Inconclusive results are not listed. Active and inactive are the calls of the source. The call rests on the fitted dose curve; in most records, active means well fitted inhibition curve with a large enough effect; inconclusive means small, poorly fitted or top-dose-only effect; inactive means flat fitted curve, though single readings scatter.

Legend:
Test in all cases: qHTS profiling for inhibitors of Plasmodium falciparum proliferation (AID 504749); further: nearly all actives have a fitted effect of over 60% in size
Settings in all cases: P. falciparum in erythrocytes, SYBR Green DNA, 72 h; series mostly up to 12.8 µM
3D7 = tested on: 3D7
Outline: (§1)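 Three-day growth assay of blood-stage parasites in erythrocytes (0.3% parasitemia, 2.5% hematocrit) at 37 C, 5% CO2, quantified by SYBR Green DNA staining after overnight detergent lysis.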

AA1029 = tested on: AA1029
Outline: as §1

ATS95 = tested on: ATS95
Outline: as §1

C2A = tested on: C2A
Outline: as §1

CP203 = tested on: CP203
Outline: as §1

CP211 = tested on: CP211
Outline: as §1

CP252 = tested on: CP252
Outline: as §1

CP260 = tested on: CP260
Outline: as §1

CP268 = tested on: CP268
Outline: as §1

CP286 = tested on: CP286
Outline: as §1

CP291 = tested on: CP291
Outline: as §1

CP315 = tested on: CP315
Outline: as §1

CP325 = tested on: CP325
Outline: as §1

CP335 = tested on: CP335
Outline: as §1

ECU = tested on: ECU
Outline: as §1

GB4 = tested on: GB4
Outline: as §1

HB3 = tested on: HB3
Outline: as §1

P93_24 = tested on: P93_24
Outline: as §1

PAD = tested on: PAD
Outline: as §1

TAB165 = tested on: TAB165
Outline: as §1

Measured: Potency
Potency means the concentration at half of the fitted maximal effect.

CN1CCCC[C@@H]1CCN1c2ccccc2Sc2ccc(S(C)=O)cc21 (some centres undefined)
inactive: 3D7 | AA1029 | ATS95 | C2A | CP203 | CP211 | CP252 | CP260 | CP268 | CP286 | CP291 | CP315 | CP325 | CP335 | ECU | GB4 | HB3 | P93_24 | PAD | TAB165

CC[C@@]12CCCN3CCc4c(n(c5ccccc45)C(=O)C1)[C@H]32
inactive: 3D7 | AA1029 | ATS95 | C2A | CP203 | CP211 | CP252 | CP260 | CP286 | CP291 | CP315 | CP325 | CP335 | ECU | GB4 | HB3 | P93_24 | PAD | TAB165

CCCN[C@@H](C)C(=O)Nc1ccccc1C
inactive: 3D7 | AA1029 | ATS95 | C2A | CP203 | CP211 | CP252 | CP260 | CP268 | CP286 | CP291 | CP315 | CP325 | CP335 | ECU | GB4 | HB3 | P93_24 | PAD | TAB165

CN(C)[C@@H]1C(=O)C(C(N)=O)=C(O)[C@]2(O)C(=O)C3=C(O)c4c(O)ccc(Cl)c4[C@H](O)[C@H]3C[C@@H]12
inactive: C2A | CP203 | CP211 | CP252 | CP268 | CP291 | CP315 | CP325

N[C@@H](CO)C(=O)NNCc1ccc(O)c(O)c1O
inactive: 3D7 | AA1029 | ATS95 | C2A | CP203 | CP211 | CP252 | CP260 | CP268 | CP286 | CP291 | CP315 | CP325 | CP335 | ECU | GB4 | HB3 | P93_24 | PAD | TAB165

CC(C)(C)NC[C@H](O)c1cc(O)cc(O)c1
inactive: 3D7 | AA1029 | ATS95 | C2A | CP203 | CP252 | CP260 | CP268 | CP286 | CP291 | CP315 | CP325 | CP335 | ECU | GB4 | HB3 | P93_24 | PAD | TAB165

C[C@@H](CCc1ccccc1)NC[C@H](O)c1ccc(O)c(C(N)=O)c1
inactive: AA1029 | ATS95 | C2A | CP203 | CP211 | CP252 | CP260 | CP268 | CP286 | CP291 | CP315 | CP325 | CP335 | P93_24 | TAB165

C[C@@H]1c2cccc(O)c2C(O)=C2C(=O)[C@@]3(O)C(O)=C(C(N)=O)C(=O)[C@@H](N(C)C)[C@@H]3[C@@H](O)[C@@H]21
inactive: CP211
active: CP335 4.26 µM

CO/N=C(\C(=O)N[C@@H]1C(=O)N2C(C(=O)O)=C(COC(C)=O)CS[C@@H]12)c1csc(N)n1
inactive: 3D7 | AA1029 | ATS95 | C2A | CP203 | CP211 | CP252 | CP260 | CP268 | CP286 | CP291 | CP315 | CP325 | CP335 | ECU | GB4 | HB3 | P93_24 | PAD | TAB165

CCn1cc(C(=O)O)c(=O)c2cc(F)c(N3CCN[C@@H](C)C3)c(F)c21
inactive: 3D7 | AA1029 | ATS95 | C2A | CP203 | CP211 | CP252 | CP260 | CP315 | ECU | GB4 | HB3 | P93_24 | PAD | TAB165

NC(=O)c1cc[n+](CC2=C(C(=O)O)N3C(=O)[C@@H](NC(=O)[C@H](c4ccccc4)S(=O)(=O)[O-])[C@@H]3SC2)cc1
active: 3D7 1.12 µM | ATS95 3.55 µM | CP260 1.41 µM | CP268 4.05 µM | CP286 1.78 µM | CP325 4.55 µM | CP335 1.61 µM | ECU 2 µM | GB4 0.907 µM | HB3 0.891 µM | P93_24 1.26 µM | PAD 1.41 µM | TAB165 1 µM

O=C(c1ccccc1)c1ccc2n1CC[C@H]2C(=O)O
inactive: 3D7 | AA1029 | ATS95 | C2A | CP203 | CP211 | CP252 | CP260 | CP268 | CP286 | CP291 | CP315 | CP325 | CP335 | ECU | GB4 | HB3 | P93_24 | PAD | TAB165

CCCN(CCC)C(=O)[C@@H](CCC(=O)O)NC(=O)c1ccccc1
inactive: 3D7 | AA1029 | ATS95 | C2A | CP203 | CP211 | CP252 | CP260 | CP268 | CP286 | CP291 | CP315 | CP325 | CP335 | ECU | GB4 | HB3 | P93_24 | PAD | TAB165

CC[C@]1(C)CC(=O)NC1=O
inactive: 3D7 | AA1029 | ATS95 | C2A | CP211 | CP252 | CP260 | CP268 | CP286 | CP291 | CP315 | CP325 | CP335 | ECU | GB4 | HB3 | P93_24 | PAD | TAB165

C[C@@H]1COc2c(N3CCN(C)CC3)c(F)cc3c(=O)c(C(=O)O)cn1c23
inactive: 3D7 | AA1029 | ATS95 | C2A | CP203 | CP211 | CP252 | CP268 | CP286 | CP291 | CP315 | CP325 | CP335 | ECU | GB4 | HB3 | P93_24 | PAD | TAB165

CC(=O)OCC1=C(C(=O)O)N2C(=O)[C@@H](NC(=O)CSc3ccncc3)[C@@H]2SC1
inactive: 3D7 | AA1029 | ATS95 | C2A | CP203 | CP211 | CP252 | CP260 | CP268 | CP286 | CP291 | CP315 | CP325 | CP335 | ECU | GB4 | HB3 | P93_24 | PAD | TAB165

COc1ccccc1OC[C@H](O)COC(N)=O
inactive: 3D7 | AA1029 | ATS95 | C2A | CP203 | CP211 | CP252 | CP260 | CP268 | CP286 | CP291 | CP315 | CP325 | CP335 | ECU | GB4 | HB3 | P93_24 | PAD | TAB165

CC1(C)O[C@@H]2C[C@H]3[C@H]4C[C@H](F)C5=CC(=O)C=C[C@@]5(C)[C@@H]4[C@H](O)C[C@]3(C)[C@]2(C(=O)CO)O1
inactive: 3D7 | AA1029 | ATS95 | C2A | CP203 | CP211 | CP252 | CP260 | CP268 | CP286 | CP291 | CP315 | CP325 | CP335 | ECU | GB4 | HB3 | P93_24 | PAD | TAB165
